From PubChem
This is a sample that favours compounds with a hit; in the whole collection about 7.3% have one here.
SMN2 splice enh = increases expression of the SMN2 splice variant. HEK293 SMN2-luciferase splicing reporter, luminescence, 30-36 h. Potency, µM (doses to about 46.1 µM), hits mostly activators. 210,000 compounds, 2.8% hits. AID 1458; also: nearly all actives have a fitted effect of over 55% in size
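qHTS luciferase splicing reporter: luminescence rises when SMN2 exon 7 is included in transfected HEK293 cells. Compound exposure lasted 30-36 h at 37C, with 4.5 mM final sodium butyrate as control, followed by a ONE-Glo read.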
FLuc counter = firefly luciferase modulation, counter-screen for miR-21 project; P08659; purified FLuc, Km substrates, luminescence inhibition; Potency, µM (highest dose often 57.5 µM), usual class: inhibitors; 360,000 compounds, 6.9% hits; AID 588342; also: nearly all actives have a fitted effect of over 55% in size
Target sequence (P08659 whole entry, looked up): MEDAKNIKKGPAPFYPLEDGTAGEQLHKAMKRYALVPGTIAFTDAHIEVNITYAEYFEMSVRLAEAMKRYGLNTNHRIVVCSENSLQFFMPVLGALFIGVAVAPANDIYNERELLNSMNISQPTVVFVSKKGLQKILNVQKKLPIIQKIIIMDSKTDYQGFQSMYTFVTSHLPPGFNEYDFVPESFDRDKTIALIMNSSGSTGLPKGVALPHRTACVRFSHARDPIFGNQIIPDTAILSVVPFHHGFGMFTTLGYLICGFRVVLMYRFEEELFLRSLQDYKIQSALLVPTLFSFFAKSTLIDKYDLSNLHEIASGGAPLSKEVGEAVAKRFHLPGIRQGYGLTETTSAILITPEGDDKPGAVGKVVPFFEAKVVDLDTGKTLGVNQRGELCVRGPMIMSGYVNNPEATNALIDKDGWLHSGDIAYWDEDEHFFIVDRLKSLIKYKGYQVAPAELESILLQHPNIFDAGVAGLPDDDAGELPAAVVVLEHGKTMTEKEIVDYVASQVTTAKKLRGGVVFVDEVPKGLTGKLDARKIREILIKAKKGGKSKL
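Purified P. pyralis luciferase (10nM final) with 10uM D-luciferin and 10uM ATP (Km levels) in 50mM Tris acetate pH 7.5, 10mM Mg acetate, 0.01% Tween-20, 0.05% BSA; qHTS 6-point titration, ~60 µM downward; luminescence read.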
ELG1 genotoxic = genotoxicity induction in ELG1-luciferase HEK293T cells. HEK293T ELG1-luciferase reporter, luminescence, 16 h. Potency, µM (highest dose often 46 µM), actives largely listed as activators. 330,000 compounds, 1.3% hits. AID 504466; also: nearly all actives have a fitted effect of over 60% in size
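Luminescence read-out: rising ELG1-luciferase signal, reflecting elevated ELG1 protein under genetic stress, flags genotoxic compounds. Cells were treated for 16 hr at 37 °C before ONE-Glo detection.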
NPC1 promoter act = NPC1 promoter activation | Huh7 NPC1 promoter luciferase reporter, 24 h | Potency, µM (top dose mostly 9.22 µM), most hits filed as activators | 320,000 compounds, 2.4% hits | AID 485313; also: nearly all actives have a fitted effect of over 60% in size
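Stable NPC1-promoter luciferase Huh7 line; cpd (DMSO) 24 h, 37 °C, 5% CO2; Amplite luciferase reagent 10 min RT; luminescence readout. qHTS format.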
KinaseGlo FLuc = Kinase-Glo luciferase inhibition (counter-screen); Potency, µM (doses to about 38.3 µM), most hits filed as inhibitors; 200,000 compounds, 0.28% hits; Kinase-Glo luciferase, ATP luminescence, 8 min; AID 1379; also: nearly all actives have a fitted effect of over 60% in size
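Kinase-Glo luciferase light output from ATP and luciferin was measured with 10 uM ATP, within the enzyme's linear range. Buffer: 50 mM imidazole pH 7.2, 50 mM KCl, 7 mM MgCl2, 0.01% Tween 20, 0.05% BSA; luminescence read after 8 min at ambient temperature.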
Rab9 prom act = activates the Rab9 promoter; Huh7 Rab9 promoter-luciferase reporter, luminescence, 24 h; Potency, µM (series often up to 9.22 µM), hits mostly activators; 320,000 compounds, 2.8% hits; AID 485297; also: nearly all actives have a fitted effect of over 60% in size
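Huh7 reporter line, Rab9 promoter upstream of luciferase. Compound exposure 24 h at 37 °C in reduced-serum medium with 10% FBS. Read-out: luminescence.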
Hits are given with their value; 0 = inactive; ? = inconclusive; - = no result given; [ ] = another dose, or the depositor's remark. Calls follow the shape of the dose curve; as a rule, active = well fitted curve in the direction sought with a large enough effect; inconclusive = small, poorly fitted or top-dose-only effect, or another doubt; inactive = no such curve, though single readings can be large; an effect the other way counts as inactive or inconclusive.

SMILES	SMN2 splice enh	FLuc counter	ELG1 genotoxic	NPC1 promoter act	KinaseGlo FLuc	Rab9 prom act
Cc1cccc(NC(=O)CSc2nc(-c3cccs3)cc(C(F)(F)F)c2C#N)c1	0	0	-	-	-	-
Cc1c(Cl)cccc1NC(=O)c1cc(-c2cccc(Cl)c2)on1	0	0	-	-	-	-
Cc1ccc(NC(=O)c2oc3ccccc3c2NC(=O)C2CCCCC2)cc1	-	0	-	-	-	-
CN(C)/C=C(\C#N)C(=O)N/N=C/c1ccc(Cl)cc1	0	17µM	0	2.2µM	0	?
CCCCN(CC)CCCNC(=O)CS(=O)(=O)Cc1nc(-c2ccc(C)cc2)oc1C	0	0	-	-	-	-
Cc1cccc(-n2ncc3c(NC4CCCCC4)ncnc32)c1	?	1.5µM	?	4.5µM	0	2µM
O=C(N/N=C/C(Br)=C/c1ccccc1)C(O)c1ccccc1 (configuration not stated)	-	15µM	0	0	-	0
CCOC(=O)c1c(C)[nH]c(C2=NNC(=Nc3ccccc3OC)SC2)c1C	11.2µM	9.53µM	0	2.51µM	0	?
COC(=O)c1sc(NC(=S)NC(=O)c2ccccc2)nc1C	0	4.8µM	?	?	0	2.5µM
CCNC(=O)c1ccccc1-c1nc(-c2ccccc2Cl)no1	0	19µM	0	0	0	0
CCCC[C@H]1C[C@@H]1[C@@H]1N(C(C)=O)[C@H](c2cccc(OC)c2)CC12CC2	0	-	-	-	0	-
CCC1S/C(=N/C(=O)NC2CCCCC2)NC1=O (configuration not stated)	11µM	?	?	?	0	?
CC1CCCN(C(=O)COc2ccc(NC(=O)c3cccs3)cc2)C1 (configuration not stated)	0	9.5µM	0	0	0	0
COc1cccc(OC)c1C(=O)Nc1cccc(-c2nc3cc(C)cc(C)c3o2)c1	0	?	-	-	-	-
Cc1ccccc1NC(=O)c1ccccc1NC(=O)c1ccccc1Cl	0	?	-	-	-	-
COc1ccc2c(c1)O[C@@H](c1ccc3c(c1)OCO3)[C@H](OC(=O)NCCOc1ccccc1)C2=O	0	-	-	-	0	-
COc1ccc(-c2nc(CN3CCC(C(=O)NCCCN4CCN(c5ccccc5F)CC4)CC3)c(C)o2)cc1OC	0	0	-	-	-	-
Oc1oc(C=Nc2ccc(F)cc2F)c2ccccc12	0	0	0	0	0	0
CC(C)(C)c1ccc(C(=O)Nc2ccc(OCc3cc(=O)n4ccsc4n3)cc2)cc1	0	0	-	-	-	-
Cc1ccc(/C(N)=N/OC(=O)Cc2ccccc2)cc1	0	19µM	?	0	0	0
Cc1nn2c(N)c(-c3ccccc3)cnc2c1-c1ccc(Cl)cc1	-	5.4µM	?	2.5µM	-	3.5µM
C/C(=N\Nc1nc2ccccc2[nH]1)c1ccc(N2CCOCC2)cc1	?	1.1µM	0	4µM	0	?
CCN1CCN(C(=O)CSc2cc(=O)n(CC)c3ccccc23)CC1	0	0	21µM	0	0	0
O=C(NCCO)c1cc2c(s1)CCC2	0	0	0	0	0	0
C/C(=N\NC(=O)c1cccc(N/N=C(\C)c2cc(O)ccc2O)c1)c1cc(O)ccc1O	0	12µM	0	0	0	0
SMILES	SMN2 splice enh	FLuc counter	ELG1 genotoxic	NPC1 promoter act	KinaseGlo FLuc	Rab9 prom act
CC1CCCCN1S(=O)(=O)c1ccc(C(=O)Nc2sccc2C(N)=O)cc1 (configuration not stated)	20µM	21µM	?	?	0	?
COc1ccc(-c2cccc(NS(=O)(=O)c3cc([N+](=O)[O-])ccc3Cl)c2)nn1	-	0	0	0	-	0
Cc1cccc(OCCn2nnc3ccccc32)c1C	-	16.9µM	?	?	-	0
CCc1ccccc1NC(=O)CN(C)C(=O)CSc1nnc(Nc2ccc(C)cc2)s1	0	9.5µM	0	0	0	0
CCN(CC)S(=O)(=O)c1ccc(N2CCOCC2)c(NC(=O)c2ccc(F)cc2)c1	0	0	0	0	0	0
O=C(Nc1ccccc1)c1cc2n(n1)C(C(F)(F)F)CC(C1CC1)N2 (configuration not stated)	-	0	?	2.8µM	0	1.8µM
CCN(CC)C(=O)Cn1c(=O)n(-c2ccc(Cl)cc2)c(=O)c2c3c(sc21)CCCCC3	0	0	-	-	-	-
COCCNc1nc2c(c(=O)n(C)c(=O)n2C)n1Cc1c(F)cccc1Cl	0	0	-	-	-	-
O=C(Nc1n[nH]c(=S)s1)c1ccc2ccccc2c1	-	27µM	?	1.1µM	-	0.79µM
NC(=O)c1ccsc1NC(=O)CSc1ccccc1F	?	21.3µM	10µM	?	0	?
CC1CCc2c(sc(NC(=O)COC(=O)C3CCCO3)c2C#N)C1 (configuration not stated)	0	?	0	0	0	0
